Bioassay records as filed in PubChem.
CYP2C9 inhib – human CYP2C9 inhibition; P11712; CYP2C9 Supersomes, luciferin-H conversion, luminescence; inhibition, % at 5 µM; hit rate 20% among 96,000;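 active = blocking of liver enzyme CYP2C9 beyond about 50% at 5 µM, limit read from the data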
CYP2C9 act – CYP2C9 (human) activation. P11712. recombinant CYP2C9, luciferin-H conversion, luminescence; hits give high values; factor 1 = untreated enzyme, 0 = blocked. activation factor at 5 µM. hit rate 1.4% among 96,000. AID 1024;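 active = activation factor of 2 or more for CYP2C9 at a 5 µM dose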;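 note: 0 = sulfaphenazole-blocked wells and 1 = vehicle-only wells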
Cav32 inh – human Cav3.2 channel inhibition, primary screen. O95180. Cav3.2-expressing cells, Fluo-4 calcium fluorescence FDSS; hits give low values. B-score at 10 µM. hit rate 4% among 100,000. AID 449739;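 active = single-dose well whose peak fluorescence ratio is a statistical outlier from its plate by either plate-standardised score or position-corrected B-score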
CYP2C19 activ – cytochrome P450 2C19 (human) activation | P33261 | recombinant CYP2C19, luciferin-H EGE luminescence; hits give high values; 0 = fully inhibited enzyme, 1 = untreated enzyme | activation factor at 5 µM | 96,000 tested, under 10 active;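 active = activation factor of at least 2 at 5 µM in the primary screen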;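 note: 0 = wells with 2.5 mM tranylcypromine and 1 = vehicle-only wells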
Target sequence (P33261 whole entry, looked up): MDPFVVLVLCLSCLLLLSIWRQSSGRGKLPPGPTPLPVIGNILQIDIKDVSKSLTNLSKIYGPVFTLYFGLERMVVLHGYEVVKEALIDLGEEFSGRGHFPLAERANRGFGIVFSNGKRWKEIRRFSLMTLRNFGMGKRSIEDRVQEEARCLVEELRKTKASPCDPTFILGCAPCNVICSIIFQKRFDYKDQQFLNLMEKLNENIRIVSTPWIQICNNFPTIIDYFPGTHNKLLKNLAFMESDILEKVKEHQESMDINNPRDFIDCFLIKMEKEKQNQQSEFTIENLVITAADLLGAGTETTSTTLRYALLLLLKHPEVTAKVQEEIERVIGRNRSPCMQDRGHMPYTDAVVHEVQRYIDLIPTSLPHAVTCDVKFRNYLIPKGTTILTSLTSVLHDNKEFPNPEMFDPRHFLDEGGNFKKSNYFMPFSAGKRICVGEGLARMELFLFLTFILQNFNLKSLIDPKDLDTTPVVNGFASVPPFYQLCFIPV
CYP2C19 inhib – blocks human cytochrome P450 2C19; inhibition, % at 5 µM; CYP2C19 Supersomes, luciferin-H EGE luminescence, 30 min; hit rate 21% among 96,000; AID 778;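 active = CYP2C19 inhibition above a set limit at 5 µM in the primary screen, cut at about 50% in these data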;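 note: plate controls were negative control wells for no effect and 2.5 mM tranylcypromine positive control for full effect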
The depositor's hits bear a star; . = no result given. Only some compounds are listed: those with a hit (about 27% of all), similar ones and a draw of the others.

SMILES | CYP2C9 inhib | CYP2C9 act | Cav32 inh | CYP2C19 activ | CYP2C19 inhib
Cc1nnc(SCCn2c(N(C)Cc3ccccc3)nc3c2c(=O)[nH]c(=O)n3C)s1 | 9.0 | 0.9 | 3.14 | 1 | -3.8
CCN(CC)c1ccc(NC(=O)c2ccco2)c(C)c1 | -33.0 | 1.3 | 0.287 | 1.1 | -5.0
O=C1/C(=C/c2ccncc2)SC(=S)N1C1CCS(=O)(=O)C1 (configuration not stated) | 41.6 | 0.6 | 0.766 | 0.2 | 75.3*
COC(=O)C1=C(CSc2nc3c(cc2C#N)CN(C)CC3)OC(N)=C(C#N)C1c1ccccc1F (configuration not stated) | . | . | -0.551 | . | .
CSc1nc2ccc3nc(NC(=O)C4COc5ccccc5O4)sc3c2s1 (configuration not stated) | 33.3 | 0.7 | -0.64 | 0.9 | 6.6
CCCCN1C(=O)C(NC(C)=O)c2cc(Br)ccc21 (configuration not stated) | 23.7 | 0.8 | -1.68 | 0.2 | 78.7*
COC(=O)C1CCN(S(=O)(=O)c2cn(C)c(=O)n(C)c2=O)CC1 | -9.8 | 1.1 | -0.0544 | 1.1 | -13.0
COC(=O)C(C)Oc1ccc(=O)[nH]n1 (configuration not stated) | -7.2 | 1.1 | 0.382 | 1 | -3.3
O=C(Nc1cccc(C(F)(F)F)c1)N(Cc1ccc(Cl)cc1)CC(O)C(F)(F)F (configuration not stated) | 37.2 | 0.6 | -2.82 | 0.5 | 47.7
CC(C)(C(=O)c1ccccc1)/[N+]([O-])=C/c1ccc(Br)cc1 | . | . | -0.676 | . | .
N#Cc1ccc(CSc2nnc(-c3ccncc3)n2CCc2ccccc2)cc1 | 54.1* | 0.5 | -0.155 | 0.4 | 61.1*
O=S1(=O)c2cccc3cccc(c23)N1Cc1nnc(-c2ccccc2Br)o1 | -47.2 | 1.5 | -1.6 | 0.1 | 92.9*
Cc1ccc(NCc2nnc(SCc3ccc(C#N)cc3)n2Cc2ccco2)c(C)c1 | 93.9* | 0.1 | -6.45* | 0.1 | 91.8*
CCOc1ccc(N2C(=O)CSC23CCCCC3)cc1 | 31.7 | 0.7 | -0.847 | 0.2 | 83.8*
Cc1[nH]nc(-c2ccc(OCc3cnn(-c4ccccc4)c3)c(C)c2O)c1Oc1ccccc1 | 22.8 | 0.8 | 0.979 | 0.9 | 6.6
Cc1nc(NC(=O)c2ccccc2)sc1-c1csc(N)n1 | 54.4* | 0.5 | 0.347 | 0.8 | 19.4
Cc1cccc(C(=O)Nc2onc(C)c2C#N)c1 | 16.5 | 0.8 | 1.51 | 1.2 | -15.3
COc1cccc(CN2C(=O)[C@@H]3Cc4c([nH]c5ccccc45)C(C)(C)N3C2=O)c1 | . | . | -2.29 | . | .
Cc1ccc2oc(C(=O)NCc3ccc4c(c3)OCO4)c(C)c2c1 | 28.2 | 0.7 | . | 0.8 | 21.8
CCSc1nnc(-c2cnn(-c3ccccc3)c2-n2cccc2)n1C | -1.6 | 1 | 2.31 | 1 | -3.0
CC(C)NC(=O)c1cccc(Cn2cc(Cl)cn2)c1 | 25.6 | 0.7 | -0.892 | 0.9 | 5.2
c1ccc(-c2nnc(CSc3nnc(-c4ccncc4)n3Cc3ccco3)o2)cc1 | 70.6* | 0.3 | . | 0.3 | 67.1*
CNCCCNCc1ccc(SC)cc1 | 3.4 | 1 | -0.155 | 1 | 0.8
Cc1c(C(N)=O)sc2ncn(CC(=O)N3CCC(C)CC3)c(=O)c12 | 77.0* | 0.2 | 0.486 | 0.8 | 16.4
CCOc1cc(C(=O)Nc2ccccc2N2CCN(S(C)(=O)=O)CC2)cc(OCC)c1OCC | 20.0 | 0.8 | 0.421 | 0.8 | 19.9
SMILES | CYP2C9 inhib | CYP2C9 act | Cav32 inh | CYP2C19 activ | CYP2C19 inhib
N[C@@H](Cc1ccc(O)cc1)c1nnc([C@H](CC(=O)O)NC(=O)C2CCNCC2)o1 | . | . | 0.873 | . | .
O=C(/C(=C/c1ccc(Cl)cc1)c1nc2ccccc2[nH]1)c1cccs1 | 99.1* | 0 | -1.78 | 0.2 | 76.4*
Cc1ccc(-c2noc(CCC(=O)NC3CCN(Cc4ccccc4)CC3)n2)cc1 | 72.0* | 0.3 | -0.0644 | 0.5 | 54.6*
COc1ccc(CNCCC(c2ccc(OC(C)C)cc2)C(C)C)cc1OC (configuration not stated) | 35.2 | 0.6 | -3.67* | 0.7 | 26.4
COc1ccccc1CCNC(=O)CCn1c(=O)oc2ccccc21 | 44.1 | 0.6 | 0.144 | 0.2 | 82.6*
CCOC(=O)C1CCN(Cc2nc3ccccc3c(=O)n2-c2ccc(F)cc2)CC1 | 68.2* | 0.3 | . | 0.9 | 12.9
Cc1cccc(C)c1NC(=O)CSCC(=O)c1ccc(O)c(O)c1 | -22.6 | 1.2 | 0.569 | 1 | -4.3
O=C1CS/C(=C\[N+](=O)[O-])N1c1ccccc1 | 5.6 | 0.9 | 0.167 | 0.9 | 6.3
CCOc1ccccc1NC(=O)c1cccc(NC(=O)CC(c2ccccc2)c2ccccc2)c1 | 50.8* | 0.5 | . | 0.3 | 71.1*
CC(=O)NC1(C(F)(F)F)C(=O)NC(C)=C1C#N (configuration not stated) | -12.9 | 1.1 | 0.342 | 1.2 | -17.5
CCOC(=O)c1ccc(N2C(=O)CC(NC3CCN(C(=O)c4cccc(Cl)c4)CC3)C2=O)cc1 (configuration not stated) | 33.1 | 0.7 | 0.898 | 0.7 | 34.1
Cc1c(NC(=O)COC(=O)C(c2ccc(Cl)cc2)C(C)C)c(=O)n(-c2ccccc2)n1C (configuration not stated) | 57.7* | 0.4 | -1.15 | 0.7 | 31.2
CC1=Nc2ncnn2C(c2ccccc2)/C1=N\O (configuration not stated) | 7.6 | 0.9 | -0.292 | 0.9 | 8.6
Cc1cc(C)c(S(=O)(=O)N2CCN(c3ccc([N+](=O)[O-])c(-n4nc(C)cc4C)c3)CC2)c(C)c1 | 60.2* | 0.4 | -0.362 | 0.8 | 18.4
CCOc1ccc(N2CC(C(=O)Nc3ccccc3OC)CC2=O)cc1 (configuration not stated) | . | . | -5.09* | . | .
CC(C)C(=O)NCCc1nc(-c2ccccc2)no1 | . | . | 0.757 | . | .
CCCOc1c(OC)cccc1C1CC(=O)Nc2cc3c(cc21)OCO3 (configuration not stated) | 51.7* | 0.5 | -0.967 | 0 | 95.6*
CCSc1nnc(NC(=O)C2CC=CCC2C(=O)O)s1 (configuration not stated) | 79.2* | 0.2 | -0.0186 | 1 | -0.2
Cc1ccc(S(=O)(=O)N2CCCSCC2)cc1 | -52.4 | 1.5 | -0.226 | 0.8 | 17.2
O=C1c2ccccc2NC2CCCCC12 (configuration not stated) | -410.6 | 5.1* | 0.459 | 1 | 1.3
Cc1ccccc1CS(=O)(=O)c1snnc1C | -1.1 | 1 | 1.03 | 0.5 | 54.7*
CCN(CC)c1ccc2cc(C=O)c(=O)oc2c1 | -9.8 | 1.1 | -9.02* | 1.1 | -7.0
CCCCSc1nnc(NC(=O)CCc2ccccc2)s1 | 56.4* | 0.4 | -2.43 | 0.8 | 21.0
O=C(NCc1ccc2c(c1)OCO2)c1ccc(CS(=O)(=O)c2ccc(Br)cc2)o1 | 94.9* | 0.1 | -3.62 | 0.5 | 54.7*
O=C(Nc1ccc2c(c1)OCCO2)C1CCN(C(=O)c2ccc(Br)cc2)CC1 | 85.0* | 0.2 | -0.0125 | 0.5 | 47.7
CN(c1ccc(C(=O)NC2CC2)cc1)S(=O)(=O)c1ccccc1 | 70.4* | 0.3 | 0.51 | 0.5 | 49.8
COC(=O)c1ccccc1NC(=O)C1CC(=O)N(c2ccc(C)cc2)C1 (configuration not stated) | 56.6* | 0.4 | 0.00341 | 0.7 | 28.6
CC(NCc1ccccc1)C1COc2ccccc2O1 (configuration not stated) | 6.0 | 0.9 | . | 0.5 | 51.9*
CN1CCN(C2=C(Cl)C(=O)C(c3cnc(N4CCCCC4)s3)=C(Cl)C2=O)CC1 | . | . | 1.03 | . | .
